In the library only some 2.8% were active in any assay of this set; here they are far more common.
LGR2 antag: inhibitors of bursicon-induced Drosophila LGR2 receptor cAMP signaling; HEK293 LGR2, CRE-luciferase, bursicon-stimulated, 4 h; hit rate 0.35% among 380,000; AID 720647; inhibition, % at 9.99 µM;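 active means drop in luminescence signal, shown as inhibition above about 50% in the replicate tests, limit read from the data, passing the limit was not always enough; inconclusive means probably only some replicates passing the limit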;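 further: agonist challenge used bursicon conditioned medium at about half maximal strength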
EWS-Fli inh: blocks EWS/Fli oncoprotein-driven transcription | A673 NR0B1-luciferase reporter, viability-normalised | inhibition, % at 12.6 µM | hit rate 0.67% among 350,000;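 active means mean inhibition of at least 50% after viability correction, with every replicate also passing that limit; inconclusive means mean reaches 50% but only one of two replicates passes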;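 further: firefly luciferase signal divided by Alamar Blue viability fluorescence both relative to DMSO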
TROY signal inh: TROY signaling inhibition. Q293 LMP1-TROYcd NF-kB luciferase reporter, 4 h. inhibition, % at 10 µM. hit rate 0.98% among 360,000. AID 1347056;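 active means compounds whose plate-normalised and pattern-corrected inhibition of the luciferase reporter signal at the single screening dose is 50% or more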
PAX8 reporter: PAX8 transcriptional activity inhibition; RMG-I TPO-luciferase reporter, SteadyGlo, 24 h; inhibition, % at 12.6 µM; hit rate 1.2% among 360,000; AID 652154;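 active means mean replicate inhibition at least 60% with every replicate also reaching 60%; inconclusive means only one of the two criteria is met; inactive means mean below 60% and not all replicates reaching 60%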;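 further: luciferase light reporting Pax8 driven TPO promoter activity; plate controls were median of neutral control wells for no effect and mitoxantrone controls for full effect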
TWEAK-Fn14 inh: TWEAK-Fn14 signaling inhibition; inhibition, % at 10 µM; hit rate 2% among 360,000; TWEAK-stimulated Fn14 reporter cells, luciferase luminescence, 8 h; in the data active means inhibition above about 50%
* hit, by the source's call; ? = inconclusive; / = no result given.

SMILES	LGR2 antag	EWS-Fli inh	TROY signal inh	PAX8 reporter	TWEAK-Fn14 inh
O=C(COC(=O)CCN1C(=O)/C(=C\C=C\c2ccccc2)SC1=S)Nc1cc(F)ccc1F	0	34	25	1	55*
C=CCC[C@H](Cc1ccc(F)cc1)C(=O)OC[C@@H](Cc1c[nH]c2ccccc12)NC(=O)[C@H](CC=C)CC(=O)NCCO	6	-2	21	28	21
C[C@@H]1CN([C@@H](C)CO)C(=O)c2cc(NS(=O)(=O)c3cn(C)cn3)ccc2O[C@H]1CN(C)Cc1ccc(Cl)c(Cl)c1	-1	1	/	7	/
O=C(CCc1nc(-c2ccccc2F)no1)Nc1ccc(Oc2ccccc2)cc1	14	/	44	/	52*
CN1C2=CC=CC=CC2=[N+](C)C12C=CC(=[N+]([O-])[O-])C=C2[N+](=O)[O-] (configuration not stated)	12	-28	12	30	2
Cc1ccc(-n2ncc3c(N4CCN(c5ccccc5)CC4)ncnc32)c(C)c1	?	/	50*	35	87*
Cc1nn(CCc2nn[nH]n2)c2nc(-c3ccc(Br)cc3)cc(C(F)(F)F)c12	10	-10	53*	2	32
CNC[C@@H]1OCCCC[C@H](C)Oc2ccc(NC(=O)CCC(F)(F)F)cc2C(=O)N([C@H](C)CO)C[C@@H]1C	11	-1	/	0	/
O=C(NCC1CC1)[C@H]1[C@H](CO)[C@H]2Cn3c(ccc(C4=CCCC4)c3=O)[C@@H]1N2CCC(F)(F)F	-20	-8	/	-11	/
CC1CN(c2ncc(/C=N/NC(=O)c3ccccc3O)s2)CC(C)O1 (configuration not stated)	-10	4	-4	-15	-20
O=C(CSc1cccc2cccnc12)N1CCCC1	/	/	-24	/	67*
C=C(C)c1cccc(C(C)(C)NC(=O)Nc2cc(C)ccn2)c1	/	-23	52*	38	44
Cc1ccc2nc(-c3ccc(SCC(=O)N4CCc5ccccc54)nc3)[nH]c2c1	-56	-101	-60	37	53*
CC(=O)N1C[C@H]2[C@@H](c3ccccc31)[C@@H](CO)N2C(=O)c1ccc(F)cc1	0	0	/	-37	/
O=C(NCCn1cc(SCc2ccccc2F)c2ccccc21)c1c(F)cccc1F	/	-25	34	-31	62*
CC(=O)Nc1ccc(OCCC[n+]2ccccc2)cc1	19	13	12	7	13
CC(=O)Nc1sc(C)c(C)c1C(=O)OCC(=O)N(CC(C)C)c1c(N)n(Cc2ccccc2)c(=O)[nH]c1=O	12	63*	3	-11	12
CO[C@H]1CN(C)C(=O)c2cc(NC(C)=O)ccc2OC[C@@H](C)N(C(=O)C2CCC2)C[C@@H]1C	12	-6	/	-2	/
CCOc1cc(CNc2ccc3c(c2)OCCO3)cc(Br)c1OCC	/	/	77*	/	81*
Cc1c(/C(O)=C2\C(=O)C(=O)N(CCCN(C)C)C2c2cccs2)cnn1-c1ccccc1 (configuration not stated)	3	-12	66*	-51	59*
COc1ccc(C2NC(=O)NC3=C2CCc2ccccc23)cc1 (configuration not stated)	/	/	-1	/	7
O=C(Nc1nnc(SCC(=O)N2CCOCC2)s1)c1ccccc1	14	-3	73*	-42	71*
O=C(COc1ccc(Br)cc1Br)NC(=S)N1CCCc2ccccc21	/	/	43	/	64*
Cc1ccc(S(=O)(=O)c2nc(Nc3nccs3)sc2Cl)cc1	/	/	52*	-26	-30
O=S(=O)(c1ccccc1)N1CCCCN2[C@H](CO)[C@H](c3ccc(C#Cc4cccnc4)cc3)[C@H]2C1	11	10	/	-10	/
SMILES	LGR2 antag	EWS-Fli inh	TROY signal inh	PAX8 reporter	TWEAK-Fn14 inh
O=C(C[C@@H]1C[C@@H]2c3cc(NS(=O)(=O)c4ccc(F)cc4)ccc3O[C@@H]2[C@H](CO)O1)NCc1ccc(Oc2ccccc2)cc1	7	25	31	56	29
COC1=C(C)C(=O)C2=C(C1=O)C1C3CC4=C(C(=O)C(OC)=C(C)C4=O)C(CNC(=O)C(C)=O)N3C(C#N)C(C2)N1C (configuration not stated)	97*	32	63*	106*	100*
COc1ccc(CC(=O)N/N=C/c2cc(Br)cs2)cc1OC	25	-11	12	21	67*
O=C1c2cc(Cl)ccc2-c2c(O)cc(Cl)cc21	-5	-5	39	-8	54*
COc1ccc(-c2csc(NC(=O)C3=NN(c4ccccc4)C(=O)CC3)n2)cc1	11	-13	36	-42	88*
O=C(c1ccc(CS(=O)c2ccccc2Cl)o1)N1CCOCC1 (configuration not stated)	3	2	-16	-20	3
Cc1ccc(-c2nc(CSCC(=O)N3CCN(c4ccccn4)CC3)c(C)o2)cc1	-11	21	31	45	38
COc1ccc(OCc2cccc(C(=O)O)c2)cc1	/	/	-38	/	53*
O=C(O)CSc1ncnc2c1oc1ccccc12	/	/	/	/	30
CC1(C)CC(CC(=O)Nc2nccs2)(c2ccccc2)CCO1 (configuration not stated)	6	-24	6	69*	9
CN(C)c1cccc(NC(=O)C2Cc3c(-c4ccccc4Oc4ccccc4)ccnc3O2)c1 (configuration not stated)	-4	-1	25	18	8
Cc1c(Cl)cccc1NC(=O)Cn1cc(C(F)(F)F)cc(Cl)c1=O	-6	-9	-9	1	-33
C[C@H](CO)N1C[C@H](C)[C@@H](CN(C)CC2CCCCC2)Oc2ccc(NC(=O)CCCN(C)C)cc2CC1=O	5	-1	/	3	/
c1ccc(Cn2ncc3c(N4CCN(c5ccccc5)CC4)ncnc32)cc1	66*	19	72*	44	64*
S=c1[nH]nc(C2CCCCC2)n1/N=C/c1ccncc1	21	-14	14	-57	82*
O=C(/C=C/c1ccccc1)NCCc1ccc2c(c1)OCCO2	-7	-4	-28	69*	2
COc1ccccc1CNc1nc(Nc2cccc(-c3cnco3)c2)c2sccc2n1	5	3	75*	74*	98*
O=C(CCl)NC1CCCc2ccccc21 (configuration not stated)	8	15	0	26	50*
c1ccc(-c2cn3c(n2)-c2ccccc2C3)cc1	?	17	33	-6	72*

Screening data from PubChem BioAssay.
